This is an account of results in PubChem BioAssay.

The source made the active and inactive calls. Unless noted, how the calls were made is not given here.

Assay [1] is described as follows: compound effects on lung adenocarcinoma cell viability – A549, calcein-AM fluorescence, 48 h, basal, profiling panel (AID 1162). Further: test concentration not given here. Conditions: higher = more signal.
Assay [2] in a line: compound effects on differentiated 3T3-L1 adipocyte viability – cell-based, 3T3-L1 adipocytes, calcein-AM fluorescence, 48 h, basal, profiling panel (AID 1163). Further: test concentration not given here. Particulars: 3T3-L1 adipocytes viability, higher = more signal.
Assay [3] can be described thus: compound effects on hepatocellular carcinoma cell viability – HepG2, calcein-AM fluorescence, 48 h, basal, profiling panel (AID 1164). Further: test concentration not given here. Conditions: higher = more signal.
Assay [4] is described as follows: compound effects on multiple myeloma cell viability – MM1S, calcein-AM fluorescence, 48 h, basal, profiling panel (AID 1165). Further: test concentration not given here. Conditions: higher = more signal.
Assay [5] in a line: calcein-AM signal in unstimulated myeloma cells – cell-based, calcein-AM fluorescence, 48 h, PK04 Diversity Set, profiling panel (AID 1166).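 Further: cells grown under basal conditions without added stimulus; test concentration not given here.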 Conditions: RPMI8226 myeloma viability, higher = more signal.
Assay [6] in a line: JC-1 mitochondrial signal, unstimulated HepG2 cells – cell-based, JC-1 fluorescence, 24 h, 100 nL compound, profiling panel (AID 1167). Further: test concentration not given here. Conditions: HepG2 mitochondrial potential, higher = more signal.
The nature of assay [7]: JC-1 mitochondrial signal, unstimulated adipocytes – cell-based, JC-1 fluorescence, 3T3-L1 adipocytes, 24 h, 100 nL compound, profiling panel (AID 1168). Further: test concentration not given here. Particulars: JC-1 mitochondrial fluorescence, higher = more signal, called active from +8 up or from −8 down.
The nature of assay [8]: JC-1 mitochondrial signal, unstimulated myeloma cells – cell-based, JC-1 fluorescence, RPMI8226, 24 h, 100 nL compound, profiling panel (AID 1169). Further: test concentration not given here. Particulars: JC-1 mitochondrial potential fluorescence, higher = more signal.
Assay [9] in a line: JC-1 mitochondrial signal, unstimulated MM1S myeloma – cell-based, JC-1 fluorescence, 24 h, 100 nL compound, profiling panel (AID 1170). Further: test concentration not given here. Conditions: MM1S mitochondrial potential, higher = more signal.
Assay [10] in a line: resazurin metabolic signal in A549 cells – cell-based, resazurin fluorescence, 24 h, PK04 Diversity Set, profiling panel (AID 1171). Further: test concentration not given here. Conditions: A549 viability, higher = more signal, called active from +8 up or from −8 down. In general terms: Resazurin is reduced to fluorescent resorufin, in cell work by metabolically active cells.
Assay [11] can be described thus: resazurin metabolic signal in HepG2 cells – cell-based, resazurin fluorescence, 24 h, PK04 Diversity Set, profiling panel (AID 1172). Further: test concentration not given here. Conditions: HepG2 viability, higher = more signal.
Assay [12] is described as follows: budding yeast growth changes without added modifier – OD600, strain BY4716, 24 h, basal condition, primary screen (AID 1173). Particulars: S. cerevisiae BY4716 growth, OD600, 24 h; higher = more signal, called active from +8 up or from −8 down.
A short description of assay [13]: viability profiling in MM1S myeloma cells – cell-based, resazurin fluorescence, basal, 24 h, PK04 Diversity Set, profiling panel (AID 1174). Further: test concentration not given here. Conditions: higher = more signal, called active from +8 up or from −8 down.
Assay [14] deals with Dihydroorotate dehydrogenase (quinone), mitochondrial (Plasmodium falciparum (isolate 3D7)) (UniProt Q08210). Description: inhibition of P. falciparum DHODH – biochemical, C-terminal His tag, absorbance 600 nm, primary screen (AID 1175).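 Further: recombinant parasite enzyme with a five histidine tag at its C terminus; test concentration not given here.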 Particulars: PfDHODH enzyme, DCIP absorbance 600 nm; higher = more signal, called active from +8 up or from −8 down.
Chain of Dihydroorotate dehydrogenase (quinone), mitochondrial (Plasmodium falciparum (isolate 3D7)) (Q08210 whole entry, looked up): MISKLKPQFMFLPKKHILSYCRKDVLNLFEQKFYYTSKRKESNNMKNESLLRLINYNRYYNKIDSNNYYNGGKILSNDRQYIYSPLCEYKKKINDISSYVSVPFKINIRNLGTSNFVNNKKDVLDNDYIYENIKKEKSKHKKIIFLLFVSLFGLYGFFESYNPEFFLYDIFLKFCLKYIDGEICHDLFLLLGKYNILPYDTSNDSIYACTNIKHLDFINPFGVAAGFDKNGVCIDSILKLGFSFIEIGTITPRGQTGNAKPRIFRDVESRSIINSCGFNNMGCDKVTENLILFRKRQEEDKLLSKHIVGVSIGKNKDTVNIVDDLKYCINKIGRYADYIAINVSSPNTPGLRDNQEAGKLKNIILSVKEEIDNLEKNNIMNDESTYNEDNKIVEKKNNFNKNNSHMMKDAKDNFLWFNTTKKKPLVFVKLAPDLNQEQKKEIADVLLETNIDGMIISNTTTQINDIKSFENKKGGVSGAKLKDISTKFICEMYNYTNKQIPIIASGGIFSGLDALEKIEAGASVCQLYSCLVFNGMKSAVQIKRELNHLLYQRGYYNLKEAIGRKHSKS
The nature of assay [15]: inhibition of PAO1 biofilm formation – strain PAO1, LB-PBS medium, absorbance 600 nm, primary screen (AID 1176). Further: test concentration not given here. Conditions: P. aeruginosa PAO1 growth/biofilm, A600, 12 h; higher = more signal.
Assay [16] in a line: growth modulation of vineyard yeast isolate – strain RM11-1a, OD600, basal, 24 h, primary screen (AID 1177).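 Further: cultures grown under basal conditions with no added stressor; test concentration not given here.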 Particulars: S. cerevisiae RM11-1a growth, OD600, 24 h; higher = more signal, called active from +8 up or from −8 down.
Assay [17] in a line: growth of efflux-deficient E. coli DRC39 – strain DRC39, OD650, 24 h, E. coli filamentation inducers, primary screen (AID 1178).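 Further: growth measured as culture turbidity by optical density at 650 nm; test concentration not given here.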 Particulars: E. coli DRC39 acrAB, higher = more signal, called active from +8 up or from −8 down.
Assay [18] can be described thus: growth of efflux-deficient E. coli DRC39 – strain DRC39, OD650, 48 h, E. coli filamentation inducers, primary screen (AID 1179).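 Further: screen aims at cell division blockers that make cells filament.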 Particulars: E. coli DRC39 delta-acrAB growth, higher = more signal, called active from +8 up or from −8 down.
A short description of assay [19]: viability profiling in RPMI8226 myeloma cells – cell-based, resazurin fluorescence, basal, 24 h, PK04 Diversity Set, profiling panel (AID 1180).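 Further: RPMI8826 multiple myeloma cell line at 5000 cells per well; test concentration not given here.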 Particulars: higher = more signal.
Assay [20] has as its target E3 ubiquitin-protein ligase XIAP (Homo sapiens) (UniProt P98170). Description: small molecules binding XIAP protein – biophysical, small-molecule microarray, fluorescence 635 nm, primary screen (AID 1181).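 Further: score merges 667 nm emission and signal to noise over triplicate slides.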 Particulars: higher = more signal.

Chain of E3 ubiquitin-protein ligase XIAP (Homo sapiens) (P98170 whole entry, looked up): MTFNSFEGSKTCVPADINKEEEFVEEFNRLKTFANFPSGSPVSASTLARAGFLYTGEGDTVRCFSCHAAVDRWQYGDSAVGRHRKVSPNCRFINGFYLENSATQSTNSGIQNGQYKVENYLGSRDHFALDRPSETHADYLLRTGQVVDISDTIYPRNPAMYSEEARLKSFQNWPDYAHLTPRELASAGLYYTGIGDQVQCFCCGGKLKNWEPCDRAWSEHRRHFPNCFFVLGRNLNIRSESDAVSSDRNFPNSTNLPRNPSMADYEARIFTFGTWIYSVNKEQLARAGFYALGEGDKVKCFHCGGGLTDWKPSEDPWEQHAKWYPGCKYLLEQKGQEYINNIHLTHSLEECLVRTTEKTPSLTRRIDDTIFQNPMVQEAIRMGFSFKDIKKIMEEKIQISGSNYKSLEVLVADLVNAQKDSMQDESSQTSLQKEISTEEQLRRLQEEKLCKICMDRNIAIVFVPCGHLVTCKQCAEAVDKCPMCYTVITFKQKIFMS

On to `CCCCCCCCCCC(O)C1C=CC2C(=O)N(Cc3ccccc3)C(=O)C2N1n1cnnc1` (stereo not given), for which the z-score in assay [1] is -0.509; in assay [2], 0.381; in assay [3] it was -0.324; in [4], -0.514; in [5], -0.921; in assay [6], 0.015. Also, the z-score in assay [7] was -1.51 (inactive); in [8], -0.0408; in assay [9], -0.979; in assay [10] it was -0.929 (inactive); in [11] it was -1.17; in assay [12] it was -0.472 (inactive). The z-score in [13] is -1.39 (inactive); in assay [15], -0.541 (inactive); in [16] it was -0.623 (inactive); in assay [17] it was -0.845 (inactive); in [18], -0.592 (inactive); in assay [19], -1.15. The composite z-score is -1.2 (inactive) in assay [14] and -0.0085 in assay [20].

On to `COC(=O)[C@@]1(Cc2ccccc2)N=C(c2ccc(OCCCO)cc2)O[C@H]1c1ccccc1N=[N+]=[N-]`, for which the z-score is 0.119 in [1]; 0.113 in [2]; -2.06 in assay [3]; -3.35 in assay [4]; -4.04 in assay [5]; 1.12 in assay [6]. The z-score in assay [7] is -0.528 (inactive); in [8], -1.11; in assay [9], -0.896; in [10], -1.83 (inactive); in [11] it was -0.914; in assay [12], 0.0975 (inactive). Moreover, the z-score in assay [13] is -2.58 (inactive); in [15], 1.49 (inactive); in assay [16], 1.57 (inactive); in assay [17] it was 0.368 (inactive); in assay [18], 0.752 (inactive); in [19], -2.93. Further, the figures for the composite z-score in assay [14] and in assay [20] were 0.0308 (inactive) and 0.723, respectively.

`CO[C@H]1O[C@H](CO)[C@@H](OC(=O)Nc2ccc3c(c2)OCO3)[C@H](OC(=O)Nc2ccccc2)[C@H]1OC(=O)Nc1ccccc1`: the z-score in assay [1] was -2.08; in assay [2], 1.11; in assay [3], -2.7; in [4] it was -1.67; in assay [5], -2.56; in assay [6], -0.812. Besides, the z-score is 1.42 (inactive) in assay [7]; -0.442 in [8]; -1.37 in assay [9]; -3.25 (inactive) in [10]; -1.78 in [11]; 1.38 (inactive) in assay [12]. Further, the z-score in [13] is -3.14 (inactive); in assay [15], -0.329 (inactive); in [16], 2.93 (inactive); in assay [17], 0.402 (inactive); in assay [18] it was -0.728 (inactive); in [19] it was -2.41. The composite z-score in assay [14] was 1.15 (inactive); in assay [20] it was 0.137.

As to `CCCCC=C[C@@H](NC(=O)c1ccco1)c1ccccc1`, the z-score was -1.08 in assay [1]; -0.872 in assay [2]; 0.264 in assay [3]; -0.499 in assay [4]; -1.16 in assay [5]; 0.989 in assay [6]. The z-score in [7] was 0.0899 (inactive); in assay [8], 0.112; in [9], -1.05; in assay [10], 0.335 (inactive); in [11], 1; in assay [12] it was 1.42 (inactive). The z-score in [13] is 0.356 (inactive); in [15], -0.126 (inactive); in [16], 0.846 (inactive); in assay [17] it was 0.358 (inactive); in assay [18], 0.815 (inactive); in assay [19], 0.223. The composite z-score in assay [14] is 0.559 (inactive); in assay [20], -0.123.

For the compound `COCC1=C2[C@@H](CCc3ccccc3)OB(O)C[C@@H]2[C@@H]2C(=O)N(Cc3ccccc3)C(=O)[C@@H]2C1`, the z-score was 0.0476 in [1]; 0.873 in [2]; 0.128 in [3]; -1.51 in assay [4]; -0.138 in [5]; -1.59 in [6]. Besides, the z-score was -0.897 (inactive) in assay [7]; -0.812 in assay [8]; 0.24 in assay [9]; 0.21 (inactive) in assay [10]; 0.0373 in assay [11]; -1.69 (inactive) in [12]. In addition, the z-score in assay [13] was -0.278 (inactive); in [15], -0.177 (inactive); in assay [16], -1.06 (inactive); in [17] it was -0.0682 (inactive); in assay [18], -0.0309 (inactive); in assay [19], -0.039. Besides, the composite z-score in assay [14] was -0.345 (inactive); in assay [20], -0.231.

Regarding `C=CC(COC(C)=O)NS(=O)(=O)c1ccc(Br)cc1` (stereo not given), the z-score was -0.0852 in assay [1]; -0.13 in assay [2]; -0.239 in assay [3]; 0.101 in assay [4]; -0.453 in assay [5]; -0.642 in [6]. Besides, the z-score is -0.869 (inactive) in [7]; 0.392 in assay [8]; 0.654 in assay [9]; -0.283 (inactive) in assay [10]; -0.233 in assay [11]; -2.68 (inactive) in assay [12]. In addition, the z-score in [13] was 0.364 (inactive); in assay [15], 0.212 (inactive); in assay [16], -0.406 (inactive); in [17], -0.909 (inactive); in assay [18], -1.05 (inactive); in assay [19], 0.404. The composite z-score in assay [14] was -0.287 (inactive); in assay [20] it was -0.338.

On to `O=C1C2C=CC(C(O)c3ccc(-c4ccccc4)s3)N(n3cnnc3)C2C(=O)N1Cc1ccccc1` (stereo not given), for which the z-score in [1] is -0.787; in [2], -0.293; in assay [3], -0.638; in assay [4], -0.593; in assay [5], -1.87; in assay [6], -0.666. In addition, the z-score is -0.878 (inactive) in [7]; -0.128 in assay [8]; 0.871 in assay [9]; -1 (inactive) in assay [10]; -0.295 in assay [11]; 1.07 (inactive) in [12]. For the same compound, the z-score in assay [13] was -0.559 (inactive); in [15], 0.092 (inactive); in [16], 0.766 (inactive); in assay [17], -0.27 (inactive); in assay [18], -0.0301 (inactive); in assay [19] it was -0.259. The composite z-score in [14] is 0.267 (inactive); in [20], 0.296.

As for `C=CCC(OC(C)=O)[C@@H]1[C@@H](N(Cc2ccc(-c3ccccc3)cc2)C(=O)Cc2ccc(F)cc2)c2cc(OCCCO)ccc2N1C(=O)c1ccc2ccccc2n1` (stereo not given in full), the z-score in assay [1] was 1.07; in assay [2], 0.203; in assay [3], 1.14; in assay [4], -2.11; in assay [5] it was 0.246; in assay [6] it was 2.97. Moreover, the z-score was 0.25 (inactive) in [7]; -0.359 in [8]; 1.7 in [9]; 1.37 (inactive) in assay [10]; 1.29 in [11]; -0.186 (inactive) in [12]. Moreover, the z-score was 1.08 (inactive) in assay [13]; -0.619 (inactive) in assay [15]; -0.452 (inactive) in [16]; 0.918 (inactive) in assay [17]; 0.761 (inactive) in [18]; 0.893 in assay [19]. For the same compound, the composite z-score in assay [14] is -0.203 (inactive); in [20], 0.103.

As to `CC(C)CNC(=O)[C@@]1(c2ccc([N+](=O)[O-])cc2)CC(=O)N(CC23CC4CC(CC(C4)C2)C3)[C@@H]1c1ccc(CO)cc1`, the z-score was -0.642 in assay [1]; 1.57 in assay [2]; -0.715 in [3]; -2.68 in assay [4]; -3.66 in [5]; 0.0331 in [6]. In addition, the z-score was 0.226 (inactive) in assay [7]; -1 in assay [8]; 0.857 in assay [9]; -2.47 (inactive) in assay [10]; -1.69 in [11]; -0.565 (inactive) in assay [12]. The z-score in assay [13] is -2.08 (inactive); in assay [15] it was 0.913 (inactive); in assay [16], -0.813 (inactive); in assay [17] it was 0.629 (inactive); in assay [18], 1.25 (inactive); in [19] it was -3.32. The composite z-score in [14] was -1.23 (inactive); in assay [20] it was -0.193.
